# Test results: article PMC4336329 (PLoS ONE, 2015)
# About 2,200 (0.71%) of roughly 310,000 compounds showed an effect of 50% or more. Effects have a minus sign here. The sample holds strong results, similar compounds and a random draw of the others, so the mix is not that of the screen.
# Target: human ether-à-go-go-related gene (hERG) potassium channel (human, UniProt Q12809)
# Assay: primary screen, population patch clamp on CHO cells stably expressing hERG; higher = less effect of the substance
# Chain of human ether-à-go-go-related gene (hERG) potassium channel (Q12809 whole entry, looked up): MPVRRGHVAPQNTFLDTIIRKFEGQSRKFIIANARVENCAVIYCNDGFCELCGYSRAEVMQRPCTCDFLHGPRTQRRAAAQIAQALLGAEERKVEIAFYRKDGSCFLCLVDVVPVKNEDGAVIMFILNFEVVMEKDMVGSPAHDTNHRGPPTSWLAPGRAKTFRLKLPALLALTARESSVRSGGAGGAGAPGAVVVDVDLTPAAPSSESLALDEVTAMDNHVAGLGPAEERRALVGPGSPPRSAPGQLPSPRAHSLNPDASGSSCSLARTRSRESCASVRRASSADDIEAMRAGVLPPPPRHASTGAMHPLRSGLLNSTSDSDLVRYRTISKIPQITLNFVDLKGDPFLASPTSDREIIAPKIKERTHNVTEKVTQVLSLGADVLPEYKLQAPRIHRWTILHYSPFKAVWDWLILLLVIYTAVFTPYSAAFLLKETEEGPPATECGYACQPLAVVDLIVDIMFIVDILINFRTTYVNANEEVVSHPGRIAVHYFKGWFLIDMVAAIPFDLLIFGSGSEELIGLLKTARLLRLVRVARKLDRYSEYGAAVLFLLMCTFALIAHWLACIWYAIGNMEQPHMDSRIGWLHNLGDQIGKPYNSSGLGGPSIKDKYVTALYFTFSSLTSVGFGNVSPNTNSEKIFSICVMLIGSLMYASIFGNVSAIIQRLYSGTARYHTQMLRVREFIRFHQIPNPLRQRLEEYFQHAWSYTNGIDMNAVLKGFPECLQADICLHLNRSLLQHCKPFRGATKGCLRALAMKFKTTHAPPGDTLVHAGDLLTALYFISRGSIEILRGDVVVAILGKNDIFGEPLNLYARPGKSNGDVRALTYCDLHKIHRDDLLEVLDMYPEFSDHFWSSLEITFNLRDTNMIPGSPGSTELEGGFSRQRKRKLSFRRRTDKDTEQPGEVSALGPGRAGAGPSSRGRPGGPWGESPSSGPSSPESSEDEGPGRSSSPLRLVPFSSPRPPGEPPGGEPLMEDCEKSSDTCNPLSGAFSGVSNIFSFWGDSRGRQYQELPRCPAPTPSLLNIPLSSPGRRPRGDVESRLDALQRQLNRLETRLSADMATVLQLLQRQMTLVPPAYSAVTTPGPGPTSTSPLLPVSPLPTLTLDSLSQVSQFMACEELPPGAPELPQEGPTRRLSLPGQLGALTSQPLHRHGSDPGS
row,SMILES,"hERG current change (%, negative = inhibition) at 1uM [%]"
1,O=C(Cc1ccccc1)N1CCN(C2CCCCCC2)CC1.O=C(O)C(=O)O,4.29
2,O=C(Cn1c(=O)cnc2ccccc21)N1CCN(S(=O)(=O)c2ccccc2Br)CC1,36.9
3,CN1CCN(C(=O)/C(=C\c2ccc3c(c2)OCO3)NC(=O)c2cccs2)CC1,-75.6
4,Cc1ccccc1NS(=O)(=O)c1ccc(OCC(=O)NCc2ccccn2)cc1,3.12
5,COc1ccc(N2CCN(CCCNC(=O)CN3CCN(Cc4ccccc4C)C3=O)CC2)cc1,-16.7
6,O=C(Cc1ccc(Cl)cc1)N1CCc2ccccc2C1,21.7
7,O=S(=O)(c1ccccc1)N(CC(O)CN1CCCC1)c1ccccc1 (stereo not drawn),3.65
8,CC(C)CCN1CCN(Cc2cccn2-c2cccnc2)CC1CCO (stereo not drawn),-9.84
9,O=C(N/C(=C/c1ccc([N+](=O)[O-])cc1)C(=O)N1CCOCC1)c1ccco1,-34.6
10,O=C(O)C(=O)O.c1ccc(COc2ccc(OCCCNC3CCCC3)cc2)cc1,8.41
11,CCOc1ccccc1CN1CCN(Cc2cccc3nonc23)CC1CCO (stereo not drawn),-50
12,Cc1ccc2nc(SCC(=O)N3CCCCC3)nc(=O)n2c1,12.4
13,CCOc1ccc(OCC(=O)OCC(=O)N(CC(C)C)c2c(N)n(Cc3ccccc3)c(=O)[nH]c2=O)cc1,5.08
14,O=C(Nc1ccc(F)c(Cl)c1)Nn1cnnc1,0.762
15,COc1ccc(NC(=O)CN2CCN(S(=O)(=O)N(C)C)CC2)cc1,13.9
16,O=c1c2cn[nH]c2[nH]c(=S)n1-c1ccccc1,14.3
17,Cc1sc2ncnc(N3CCC(C(=O)N(C)CC(=O)Nc4ccccc4Cl)CC3)c2c1C,-30
18,CC(c1ccco1)N(C(=O)COc1ccccc1[N+](=O)[O-])c1ccccn1 (stereo not drawn),0.845
19,Cc1ccc(C(=O)NC2CCN(S(=O)(=O)c3ccc(F)cc3)CC2)cc1,9.73

row,SMILES,"hERG current change (%, negative = inhibition) at 1uM [%]"
1,CC(NC(=O)c1cccc(S(=O)(=O)N(C)C)c1)c1nc2ccccc2[nH]1 (stereo not drawn),9.08
2,CCN(CC)CCOc1nnc(-c2ccc(OC)cc2)c2ccccc12,-25.1
3,CCOC(=O)C1(Cc2cccc(OC)c2)CCN(Cc2ccccc2)CC1,-7.08
4,O=C(CN1CCN(CCC(=O)Nc2ccccc2F)CC1)Nc1ccc(F)cc1,-78.3
5,COc1ccc(S(=O)(=O)N2CCN(C)CC2)c2ccccc12,9.59
6,COc1ccc(CN2CCCC(C(=O)c3cccc(OC(C)C)c3)C2)cc1Cn1cccn1 (stereo not drawn),-3.41
7,COc1ccc(C2c3c(oc4ccc(Cl)cc4c3=O)C(=O)N2CCN2CCOCC2)cc1 (stereo not drawn),-24
8,CCCN1C2CCCC1CC(NC(=O)c1ccc(F)cc1)C2 (stereo not drawn),-29.7
9,Cl.OC(CN1C2=NCCCN2c2ccccc21)c1ccc(Br)cc1 (stereo not drawn),-86.2
10,CCOC(=O)C1CCN(S(=O)(=O)c2cc(F)ccc2OC)CC1,8.83
11,CCN(CC(=O)Nc1ccc(C(=O)OC)cc1)C1CCCCC1,16.3
12,CCOC(=O)C1(CCc2ccccc2)CCN(Cc2ccn[nH]2)CC1,-43.8
13,O=C(c1cccs1)N1CCN(c2nc3ccccc3s2)CC1,7.28
14,CCCn1c(=N)n(CCOc2ccc(OC)cc2)c2ccccc21,-22
15,Cc1[nH]c2ccccc2c1C(=O)CN1CCN(C/C=C/c2ccccc2)CC1,-50.4
16,COc1ccccc1N1CCN(CCN(C(=O)c2ccc(F)cc2)c2ccccn2)CC1.Cl,-57.8
17,O=S(=O)(c1ccc(Br)s1)N1CCN(c2ccnc3cc(Cl)ccc23)CC1,6.07
18,Cn1c(C(=O)N2CCN(c3ccc(Cl)cc3)CC2)cc2c(=O)[nH]c3ccccc3c21,-56
19,CCOC(=O)C1(CCCc2ccccc2)CCN(Cc2cn(CC)nc2C)CC1,-59.8

row,SMILES,"hERG current change (%, negative = inhibition) at 1uM [%]"
1,O=c1c2ccccc2ncn1-c1ccc2c(c1)OCCO2,2.75
2,Cl.OC(COC(c1ccc(Cl)cc1)c1ccc(Cl)cc1)CN1CCN(c2ccccn2)CC1 (stereo not drawn),-79.7
3,[O-]/C(=C(\C(=S)NCc1ccccc1)[n+]1ccccc1)c1ccc(Cl)s1,0.527
4,COc1ccccc1C(=O)N/C(=C/c1ccc(Br)cc1)C(=O)NCCO,1.21
5,CCCCNCC(=O)Nc1ccc(NC(=O)CNCCCC)cc1,16.2
6,O=c1ccc(-c2nc3ccccc3n2Cc2ccccc2Cl)c[nH]1,4.18
7,Cc1cc(C)cc(C(=O)NCC(=O)OCC(=O)N2c3ccccc3NC(=O)C2(C)C)c1,4.41
8,CCC(=O)OCC(=O)Nc1ccc([N+](=O)[O-])cc1OC,9.97
9,COc1ccc(OCC(=O)N2CCC3(CC2)CC(=O)c2ccccc2O3)cc1,-70.2
10,O=c1nc2n(c3ncccc13)CCC2,16.1
11,c1csc(Cn2nnnc2CN2CCN(c3nc4ccccc4s3)CC2)c1,-7.1
12,COc1cc2c(C(=O)N3CCCc4ccccc43)cn(C)c(=O)c2cc1OC,7.48
13,Cc1nnc(SCC(=O)Nc2sc3c(c2C(N)=O)CCC(C)C3)[nH]c1=O (stereo not drawn),10.6
14,COc1ccc(/C=N/N=C(/N)N[N+](=O)[O-])c(OC)c1,7.59
15,Cc1ccc(C(=O)N/C(=C/c2ccccc2)C(=O)NCc2ccncc2)cc1,-37.7
16,COCCNC(=O)c1cccc(OC2CCN(Cc3ccc(OC(F)F)cc3)CC2)c1,-75.4
17,O=C(N/N=C/c1cc(Cl)cc([N+](=O)[O-])c1O)C(O)(c1ccccc1)c1ccccc1,-62.4
18,COc1ccc(CCNC(=O)/C=C/c2ccc3ccccc3n2)cc1OC,10.9
19,O=C(CSc1nnc(-c2cccnc2)n1-c1ccccc1)NCc1ccc2c(c1)OCO2,-47.9
